For 46 compounds, activity change, negative = inhibition results are on record in PubChem BioAssay AID504652 (National Center for Advancing Translational Sciences (NCATS), 2011).

Structures are written as SMILES. The whole screen tested about 360,000 compounds, of which about 11,000 (3.1%) were called active. What follows is part of a selection rich in actives, with near analogues and random picks from the rest. A number with no mark means an inactive call. Rule as the data show it: active = activity change below about -30%; inactive = the rest.
% is scaled to controls: 0 for no effect and ±100 for the full control effect.

Sequence of D(1A) dopamine receptor (Homo sapiens) (P21728 whole entry, looked up): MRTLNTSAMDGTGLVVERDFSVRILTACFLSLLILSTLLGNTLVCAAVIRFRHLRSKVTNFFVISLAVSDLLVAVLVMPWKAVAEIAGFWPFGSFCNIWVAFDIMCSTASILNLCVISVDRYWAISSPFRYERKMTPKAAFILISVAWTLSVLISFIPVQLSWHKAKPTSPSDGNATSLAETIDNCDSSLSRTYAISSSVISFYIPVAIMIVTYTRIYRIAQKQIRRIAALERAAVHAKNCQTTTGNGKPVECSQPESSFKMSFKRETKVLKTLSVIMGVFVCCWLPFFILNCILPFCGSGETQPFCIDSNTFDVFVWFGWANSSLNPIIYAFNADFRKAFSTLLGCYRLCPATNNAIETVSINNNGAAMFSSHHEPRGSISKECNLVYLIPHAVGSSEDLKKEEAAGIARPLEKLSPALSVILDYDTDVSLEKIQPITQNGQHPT

This test has as its target D(1A) dopamine receptor (Homo sapiens) (UniProt P21728). Kind of test: Antagonist of Human D 1 Dopamine Receptor: qHTS. Particulars: HEK293 TREx D1 cells, calcium flux, dopamine EC80; at 10 µM; active compounds read low. The text has this:
Dopamine receptors (DARs) are involved in the etiology and/or therapy of a number of neuropsychiatric and endocrine disorders. For instance, all receptor-based antiparkinsonian drugs work via stimulating the […] DAR subtype whereas all FDA-approved antipsychotic agents are antagonists of this receptor. […] There are three different types of allosteric modulators that we are seeking, two of which will stimulate or augment receptor signaling, allosteric agonists and potentiators, while the third, allosteric antagonists, will attenuate receptor signaling. The present primary screening assay measures compound antagonism after an EC80 addition of dopamine by tracking calcium flux in a […], inducible Hek293 Trex D1 cell line. NIH Chemical Genomics Center [NCGC] NIH Molecular Libraries Probe Centers Network [MLPCN] MLPCN Grant: NS064831-01 Assay Submitter (PI): David Sibley
Freshly passaged cells are plated in 1536 well black, clear bottom plates at a density of 4000 cells/well in 3 ul of complete media containing 1x tetracycline inducer. After an overnight incubation at 30 C in 5% CO2, cells are loaded with 2 ul of the no wash Calcium Assay Kit (ABD Bioquest) and incubated at room temperature for 30 to 90 minutes. Agonist read: A 10 cycle (1 second/cycle) baseline measurement is taken and then the FDSS online 1536 pintool delivers 23 nl of compound library (as well as dopamine controls) to the plate. The plate is measured for kinetically at 1 cycle/sec for 180 seconds. Following the 180 second read, 1 ul of an EC80 (negative modulation assay) is delivered by an onboard pipette head. Measurements are taken kinetically for an additional 180 seconds.
With `O=C(CCN1C(=O)c2ccccc2C1=O)NNC(=O)c1ccc(Cl)cc1Cl`, the activity change, negative = inhibition was -4.44%.

As for `CCOc1ccccc1CNC(=O)c1ccc2c(c1)nc1n2CCC(C)C1` (stereo unspecified), the activity change, negative = inhibition was -12.2%.

Regarding `O=C(NCCCN1CCOCC1)c1ccccc1NS(=O)(=O)c1ccc(Br)cc1`, the activity change, negative = inhibition was -0.557%.

Take `CC(=O)Nc1ccc(NC(=O)CSc2nnc3c4cc(Br)ccc4n(C)c3n2)cc1`: the activity change, negative = inhibition was -2.66%.

Turning to `O=S(=O)(c1ccc2c(c1)OCCCO2)N1CCN(S(=O)(=O)c2c(F)cccc2F)CC1`, the activity change, negative = inhibition is -7.05%.

`O=C(Cc1c[nH]c2ccccc12)OCCOC(=O)Cc1c[nH]c2ccccc12`: the activity change, negative = inhibition was -32.2% (active).

As to `Cc1cccc(NC(=O)c2ccc(F)c(S(=O)(=O)N(C)C3CCCCC3)c2)c1`, the activity change, negative = inhibition is 4.16%.

Turning to `Cc1ccccc1NC(=S)N(CCCN1CCOCC1)Cc1cccs1`, the activity change, negative = inhibition was -5.87%.

With `Cc1nn(Cc2ccccc2)c(C)c1CNC(=O)c1ccc(F)c(S(=O)(=O)N2CCOCC2)c1`, the activity change, negative = inhibition is -20.4%.

On to `CCOc1ccccc1N(C)C(=O)c1cc2c(s1)-c1ccccc1OC2`, for which the activity change, negative = inhibition is 7.49%.

`CCOC(=O)c1ccc(NC(=O)CSc2nc3c([nH]c4ccccc43)c(=O)n2C)cc1`: the activity change, negative = inhibition was -5.11%.

On to `COc1ccc(N2C(=O)CSC23C(=O)N(Cc2cccc(F)c2)c2ccccc23)cc1Cl` (stereo unspecified), for which the activity change, negative = inhibition is -0.577%.

For the compound `CCc1ccccc1NC(=O)c1ccc(F)c(S(=O)(=O)NC2CCCCCC2)c1`, the activity change, negative = inhibition was -16.4%.

On to `O=Cc1c(N2CCN(c3cccc(Cl)c3)CC2)nc2ccccn2c1=O`, for which the activity change, negative = inhibition is -43.5% (active).

`CCCNC(=O)C(CC)n1nc(CC)n2c(cc3oc(C)cc32)c1=O` (stereo unspecified): the activity change, negative = inhibition is 5.42%.

For `COc1ccc(NC(=O)Nc2cccc(-c3noc(C)n3)c2)cc1`, the activity change, negative = inhibition is 8.89%.

Take `COc1ccc(S(=O)(=O)Nc2cccc3cccnc23)c(N)c1`: the activity change, negative = inhibition was 8.2%.

For the compound `O=C(O)c1ccc(Nc2nc(-c3ccccc3)c3cc(Br)ccc3n2)cc1`, the activity change, negative = inhibition is -12.9%.

On to `COc1cc(C)ccc1OCCSc1nc2ccc(NC(=O)c3ccc(C)cc3)cc2s1`, for which the activity change, negative = inhibition is 5.21%.

Regarding `COc1ccc(-c2cn3c(C)c(C(=O)Nc4cc(C)cc(C)c4)sc3n2)cc1`, the activity change, negative = inhibition was 9.7%.

`CCCCC(CC)CNC(=O)C1CCN(S(=O)(=O)c2cccc3nsnc23)CC1` (stereo unspecified): the activity change, negative = inhibition was 5.74%.

Consider `O=C(COC(=O)C1CCCCC1)Nc1ccc([N+](=O)[O-])cc1`, for which the activity change, negative = inhibition was -34.5% (active).

With `CCc1ccc(-n2nnc(-c3nc(-c4ccccc4)no3)c2C)cc1`, the activity change, negative = inhibition was -9.23%.

As for `COc1ccc2[nH]c(C)c(CCN(Cc3cccs3)C(=S)Nc3ccccc3OC)c2c1`, the activity change, negative = inhibition is -1.49%.

As for `CCOc1ccc(S(=O)(=O)c2cn(Cc3ccc(OC)cc3)c3ccc(F)cc3c2=O)cc1`, the activity change, negative = inhibition was -3.59%.

On to `Cc1ccc(CCNC(=O)c2ccc3c(c2)N(Cc2cc(C)ccc2C)C(=O)c2ccccc2S3=O)cc1` (stereo unspecified), for which the activity change, negative = inhibition was -1.98%.

Consider `CCOC(=O)c1c(NC(=O)CSc2cn(CC)c3ccccc23)sc2c1CCC2`, for which the activity change, negative = inhibition is -30.9% (active).

With `Cc1ccc(NC(=O)OCCNC(=O)c2ccncc2)cc1`, the activity change, negative = inhibition is -26.6%.

`CC(=O)N1C(=O)/C(=C2\SC(=S)N(NC(=O)c3ccc(O)cc3)C2=O)c2ccccc21`: the activity change, negative = inhibition was 2.62%.

Turning to `COc1ccccc1CNC(=O)c1ccc(CS(=O)c2ccccc2Cl)o1` (stereo unspecified), the activity change, negative = inhibition is -4.03%.

As for `Cc1cc2ccccc2n1CCNC(=O)c1ccc(F)cc1`, the activity change, negative = inhibition was -21.6%.

Consider `O=[N+]([O-])c1cc(S(=O)(=O)CCCN2CCOCC2)ccc1F`, for which the activity change, negative = inhibition was -12.6%.

Take `Cc1oc2cc(Br)c(O)c(Br)c2c1C(=O)c1ccccc1`: the activity change, negative = inhibition was -4.24%.

Regarding `C=CCSc1nsc(NC(=O)Nc2cccc(C(C)=O)c2)n1`, the activity change, negative = inhibition was -31.6% (active).

For `CC(=O)NC1=NN(C(C)=O)C(C)(c2ccc(C)cc2)S1` (stereo unspecified), the activity change, negative = inhibition is 22.7%.

`O=C(NCC(c1ccc2c(c1)OCO2)N1CCN(c2ccccc2)CC1)C(=O)Nc1ccccc1F` (stereo unspecified): the activity change, negative = inhibition was 4.02%.

Turning to `O=C(CCC1N=C2c3ccccc3N=C(SCc3ccccc3F)N2C1=O)NCCc1ccccc1` (stereo unspecified), the activity change, negative = inhibition is 14.5%.

With `Cc1nn(-c2ccccc2)c(-n2cccc2)c1C(=O)O`, the activity change, negative = inhibition was -45.8% (active).

Turning to `O=C1C(=O)N(CCCO)C(c2ccccc2)/C1=C(\O)c1ccc(Br)cc1` (stereo unspecified), the activity change, negative = inhibition is -7%.

With `CCc1ccccc1NC(=O)N1CCN(C(=O)c2nsc3ccccc23)CC1`, the activity change, negative = inhibition was 5.59%.

Regarding `COc1ccc(NS(=O)(=O)c2ccc(Oc3c(C#N)cccc3C#N)cc2)cc1`, the activity change, negative = inhibition is -44.8% (active).

Turning to `CN(C)c1ccc(C(=O)NCC(=O)OC(C(=O)Nc2cc(C(F)(F)F)ccc2Cl)c2ccccc2)cc1` (stereo unspecified), the activity change, negative = inhibition is -15.1%.

`Cc1ccccc1-c1n[nH]c(=S)n1/N=C/c1ccc(-c2ccccc2Br)o1`: the activity change, negative = inhibition was -0.652%.

On to `O=C(Nc1ccccc1)OCc1cc(-c2ccc(Cl)cc2)on1`, for which the activity change, negative = inhibition is -32.2% (active).

For the compound `Cc1cccc(NC(=O)N2CCC(CN3CCc4ccccc4C3)CC2)c1C`, the activity change, negative = inhibition was 3.23%.

For the compound `O=[N+]([O-])c1ccc2[nH]c3c(c2c1)CCCC3O` (stereo unspecified), the activity change, negative = inhibition was -30.8% (active).
